From PubChem BioAssay (NCI)
About 79,000 compounds went through this panel and 15% of them were active in at least one assay; those are over-represented in the sample as a whole. A number with no mark means an inactive call. Activity calls are given as the source filed them. Cut-off read from the data, not from the text of the source: active = growth inhibition above about 70%; inactive = the rest.

Legend:
[1] = NCI Yeast Anticancer Drug Screen. Data for the rad52 strain (AID 147);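 note: 0% = growth of vehicle-treated control cultures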; conditions: S. cerevisiae rad52 mutant growth inhibition, hits give high values
Method in brief: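 Growth of repair-deficient yeast cells was compared between compound-treated and vehicle-treated cultures to give percent inhibition.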

[2] = NCI Yeast Anticancer Drug Screen. Data for the wt1 strain (AID 149);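 note: 0% = growth of vehicle-treated wt1 cultures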; conditions: S. cerevisiae wt1 strain (SPY 50644) growth inhibition, hits give high values
Method in brief: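 Measured: growth of wt1 yeast under compound versus vehicle treatment, reported as inhibition.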

[3] = NCI Yeast Anticancer Drug Screen. Data for the rad50EPP+ strain (AID 151);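 note: 0% = growth of vehicle-treated control cultures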; conditions: S. cerevisiae rad50 mutant strain, hits give high values
Method in brief: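 Measured: growth inhibition of rad50EPP+ yeast. Reference: vehicle-treated controls. Screen uses strains with defined genetic alterations in DNA damage repair or cell cycle control.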

[4] = NCI Yeast Anticancer Drug Screen. Data for the rad50 strain (AID 155);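 note: 0% = growth of vehicle-only cultures of the same strain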; conditions: S. cerevisiae rad50 strain growth inhibition, hits give high values
Method in brief: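 Growth of the mutant yeast was measured after compound exposure and referenced to vehicle-treated cultures.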

[5] = NCI Yeast Anticancer Drug Screen. Data for the mec2-1 strain (AID 157); conditions: S. cerevisiae mec2-1 strain, hits give high values
Method in brief: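 Compounds were applied to mec2-1 yeast cells. Their growth was then compared with that of vehicle-treated cultures to give growth inhibition.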

[6] = NCI Yeast Anticancer Drug Screen. Data for the rad14 strain (AID 159);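 note: 0% = growth of vehicle-treated control cultures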; conditions: S. cerevisiae rad14 strain growth inhibition, hits give high values
Method in brief: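 Here, inhibition of yeast growth was measured after compound exposure, using a strain with a genetic defect in DNA damage repair and vehicle-treated cultures as the reference.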

[7] = NCI Yeast Anticancer Drug Screen. Data for the sgs1 mgt1 strain (AID 161);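 note: 0% = growth of cultures given vehicle only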; conditions: S. cerevisiae sgs1 mgt1 strain, hits give high values
Method in brief: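 Compounds are added to genetically altered yeast, and growth is compared with cultures given vehicle alone to give percent inhibition.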

[8] = NCI Yeast Anticancer Drug Screen. Data for the CLN2oe strain (AID 163);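 note: 0% = growth of vehicle-only control cultures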; conditions: S. cerevisiae CLN2oe strain, hits give high values
Method in brief: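 Cells of an engineered yeast line with disturbed cell-cycle regulation are treated with compound. Inhibition of growth is then calculated relative to the vehicle-treated reference.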

[9] = NCI Yeast Anticancer Drug Screen. Data for the cln2 rad14 strain (AID 165);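 note: 0% = growth equal to vehicle treated cultures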; conditions: S. cerevisiae cln2 rad14 strain, hits give high values
Method in brief: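 Strain: cln2 rad14 yeast, altered in cell cycle control and DNA damage repair. Read-out: growth inhibition vs vehicle.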

[10] = NCI Yeast Anticancer Drug Screen. Data for the bub3 strain (AID 167); conditions: S. cerevisiae bub3 mutant strain, hits give high values
Method in brief: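 Whole-cell yeast assay. The mutant strain was incubated with compounds, and growth inhibition was determined by comparison with vehicle-treated cells.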

[11] = NCI Yeast Anticancer Drug Screen. Data for the wt2 strain (AID 169);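 note: 0% = growth of vehicle-treated yeast cultures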; conditions: S. cerevisiae wt2 strain growth inhibition, hits give high values
Method in brief: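 Growth of compound-treated yeast is measured and expressed as inhibition relative to vehicle-only controls.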

[12] = NCI Yeast Anticancer Drug Screen. Data for the sgs1 strain (AID 173);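 note: 0% = growth of vehicle-only control cultures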; conditions: S. cerevisiae sgs1 mutant, hits give high values
Method in brief: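 Strain with an altered DNA repair or cell cycle pathway exposed to compound. Growth then measured. Value = inhibition versus vehicle control.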

[13] = NCI Yeast Anticancer Drug Screen. Data for the mlh1 rad18 strain (AID 175); conditions: S. cerevisiae mlh1 rad18 strain growth inhibition, hits give high values
Method in brief: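 A repair-deficient yeast strain is exposed to test compound, and growth is scored relative to vehicle-treated controls.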

[14] = NCI Yeast Anticancer Drug Screen. Data for the rad18 strain (AID 177); conditions: S. cerevisiae rad18 mutant growth inhibition, hits give high values
Method in brief: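 DNA-repair-defective yeast; compound treatment; growth inhibition scored against vehicle.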

[15] = NCI Yeast Anticancer Drug Screen. Data for the mgt1 strain (AID 153); conditions: S. cerevisiae mgt1 mutant growth inhibition, hits give high values
Method in brief: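 Compounds were applied to mgt1 mutant yeast, and growth was then compared against vehicle-treated control cultures to give percent inhibition.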

[16] = NCI Yeast Anticancer Drug Screen. Data for the mlh1 strain (AID 171);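 note: 0% = growth of vehicle-treated control cultures of the same strain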; conditions: S. cerevisiae mlh1 strain growth inhibition, hits give high values
Method in brief: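 Test agents were incubated with yeast bearing a defined DNA damage repair or cell cycle control alteration; values are growth inhibition normalised to vehicle-treated cultures.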

[17] = at 5.0 µM (retest, dose inferred, filed as 0.5)
[18] = at 50.0 µM (retest, dose inferred, filed as 5.0)

CCC/C(Cl)=N\OC(=O)Nc1ccc(Br)cc1
growth inhibition ([1]; at 1.2 µM): 58%
growth inhibition ([1]; at 3.7 µM): 69%
growth inhibition ([1]; at 11.0 µM): 94% (active)
growth inhibition ([1]; at 33.0 µM): 98% (active)
growth inhibition ([1]; at 100.0 µM): 98% (active)
growth inhibition ([2]; at 1.2 µM): 13%
growth inhibition ([2]; at 3.7 µM): 14%
growth inhibition ([2]; at 11.0 µM): 58%
growth inhibition ([2]; at 33.0 µM): 97% (active)
growth inhibition ([2]; at 100.0 µM): 98% (active)
growth inhibition ([3]; at 1.2 µM): 26%
growth inhibition ([3]; at 3.7 µM): 31%
growth inhibition ([3]; at 11.0 µM): 56%
growth inhibition ([3]; at 33.0 µM): 77% (active)
growth inhibition ([3]; at 100.0 µM): 81% (active)
growth inhibition ([4]; at 1.2 µM): 32%
growth inhibition ([4]; at 3.7 µM): 40%
growth inhibition [4, 17]: 9%
growth inhibition ([4]; at 11.0 µM): 86% (active)
growth inhibition ([4]; at 33.0 µM): 97% (active)
growth inhibition [4, 18]: 99% (active)
growth inhibition ([4]; at 50.0 µM): 88.2% (active)
growth inhibition ([4]; at 100.0 µM): 98% (active)
growth inhibition ([5]; at 1.2 µM): 16%
growth inhibition ([5]; at 3.7 µM): 27%
growth inhibition [5, 17]: -16%
growth inhibition ([5]; at 11.0 µM): 77% (active)
growth inhibition ([5]; at 33.0 µM): 98% (active)
growth inhibition [5, 18]: 99% (active)
growth inhibition ([5]; at 50.0 µM): 92% (active)
growth inhibition ([5]; at 100.0 µM): 99% (active)
growth inhibition ([6]; at 1.2 µM): 32%
growth inhibition ([6]; at 3.7 µM): 33%
growth inhibition ([6]; at 11.0 µM): 90% (active)
growth inhibition ([6]; at 33.0 µM): 98% (active)
growth inhibition ([6]; at 100.0 µM): 99% (active)
growth inhibition [7, 17]: 9%
growth inhibition [7, 18]: 99% (active)
growth inhibition ([7]; at 50.0 µM): 84% (active)
growth inhibition ([8]; at 1.2 µM): 10%
growth inhibition ([8]; at 3.7 µM): 15%
growth inhibition ([8]; at 11.0 µM): 84% (active)
growth inhibition ([8]; at 33.0 µM): 98% (active)
growth inhibition ([8]; at 100.0 µM): 99% (active)
growth inhibition [9, 17]: -22%
growth inhibition [9, 18]: 99% (active)
growth inhibition ([9]; at 50.0 µM): 89.8% (active)
growth inhibition ([10]; at 1.2 µM): 1%
growth inhibition ([10]; at 3.7 µM): 17%
growth inhibition [10, 17]: -48%
growth inhibition ([10]; at 11.0 µM): 63%
growth inhibition ([10]; at 33.0 µM): 94% (active)
growth inhibition [10, 18]: 99% (active)
growth inhibition ([10]; at 50.0 µM): 87.6% (active)
growth inhibition ([10]; at 100.0 µM): 96% (active)
growth inhibition ([11]; at 1.2 µM): 25%
growth inhibition ([11]; at 3.7 µM): 33%
growth inhibition ([11]; at 11.0 µM): 90% (active)
growth inhibition ([11]; at 33.0 µM): 98% (active)
growth inhibition ([11]; at 100.0 µM): 99% (active)
growth inhibition ([12]; at 1.2 µM): 65%
growth inhibition ([12]; at 3.7 µM): 62%
growth inhibition ([12]; at 11.0 µM): 94% (active)
growth inhibition ([12]; at 33.0 µM): 98% (active)
growth inhibition ([12]; at 100.0 µM): 98% (active)
growth inhibition [13, 17]: 61%
growth inhibition [13, 18]: 99% (active)
growth inhibition ([13]; at 50.0 µM): 83.8% (active)
growth inhibition ([14]; at 1.2 µM): 71% (active)
growth inhibition ([14]; at 3.7 µM): 77% (active)
growth inhibition ([14]; at 11.0 µM): 93% (active)
growth inhibition ([14]; at 33.0 µM): 97% (active)
growth inhibition ([14]; at 100.0 µM): 98% (active)

O=C1c2ccccc2C(=O)c2c(NC3CCCCC3)ccc(Nc3ccc(S(=O)(=O)O)cc3)c21
growth inhibition ([1]; at 1.2 µM): -5%
growth inhibition ([1]; at 3.7 µM): -5%
growth inhibition ([1]; at 11.0 µM): -5%
growth inhibition ([1]; at 33.0 µM): 37%
growth inhibition ([1]; at 100.0 µM): 49%
growth inhibition ([2]; at 1.2 µM): -1%
growth inhibition ([2]; at 3.7 µM): -5%
growth inhibition ([2]; at 11.0 µM): -7%
growth inhibition ([2]; at 33.0 µM): 10%
growth inhibition ([2]; at 100.0 µM): 33%
growth inhibition ([15]; at 1.2 µM): -2%
growth inhibition ([15]; at 3.7 µM): -1%
growth inhibition ([15]; at 11.0 µM): -2%
growth inhibition ([15]; at 33.0 µM): 81% (active)
growth inhibition ([15]; at 100.0 µM): 68%
growth inhibition ([4]; at 1.2 µM): 0%
growth inhibition ([4]; at 3.7 µM): -2%
growth inhibition [4, 17]: 8%
growth inhibition ([4]; at 11.0 µM): 9%
growth inhibition ([4]; at 33.0 µM): 27%
growth inhibition [4, 18]: 62%
growth inhibition ([4]; at 50.0 µM): 79.2% (active)
growth inhibition ([4]; at 100.0 µM): 44%
growth inhibition ([5]; at 1.2 µM): 1%
growth inhibition ([5]; at 3.7 µM): -5%
growth inhibition [5, 17]: -14%
growth inhibition ([5]; at 11.0 µM): -5%
growth inhibition ([5]; at 33.0 µM): 14%
growth inhibition [5, 18]: 59%
growth inhibition ([5]; at 50.0 µM): 77% (active)
growth inhibition ([5]; at 100.0 µM): 48%
growth inhibition ([6]; at 1.2 µM): 2%
growth inhibition ([6]; at 3.7 µM): -4%
growth inhibition ([6]; at 11.0 µM): 2%
growth inhibition ([6]; at 33.0 µM): 48%
growth inhibition ([6]; at 100.0 µM): 71% (active)
growth inhibition [7, 17]: -13%
growth inhibition [7, 18]: 85% (active)
growth inhibition ([7]; at 50.0 µM): 77.2% (active)
growth inhibition ([8]; at 1.2 µM): -5%
growth inhibition ([8]; at 3.7 µM): 4%
growth inhibition ([8]; at 11.0 µM): -5%
growth inhibition ([8]; at 33.0 µM): 1%
growth inhibition ([8]; at 100.0 µM): 18%
growth inhibition [9, 17]: -13%
growth inhibition [9, 18]: -4%
growth inhibition ([9]; at 50.0 µM): 59%
growth inhibition ([10]; at 1.2 µM): -2%
growth inhibition ([10]; at 3.7 µM): -4%
growth inhibition [10, 17]: 6%
growth inhibition ([10]; at 11.0 µM): 5%
growth inhibition ([10]; at 33.0 µM): 36%
growth inhibition [10, 18]: 46%
growth inhibition ([10]; at 50.0 µM): 70.3% (active)
growth inhibition ([10]; at 100.0 µM): 30%
growth inhibition ([11]; at 1.2 µM): -3%
growth inhibition ([11]; at 3.7 µM): -4%
growth inhibition ([11]; at 11.0 µM): 5%
growth inhibition ([11]; at 33.0 µM): 80% (active)
growth inhibition ([11]; at 100.0 µM): 62%
growth inhibition ([16]; at 1.2 µM): -2%
growth inhibition ([16]; at 3.7 µM): -3%
growth inhibition ([16]; at 11.0 µM): 5%
growth inhibition ([16]; at 33.0 µM): 50%
growth inhibition ([16]; at 100.0 µM): 71% (active)
growth inhibition ([12]; at 1.2 µM): -1%
growth inhibition ([12]; at 3.7 µM): -2%
growth inhibition ([12]; at 11.0 µM): 23%
growth inhibition ([12]; at 33.0 µM): 79% (active)
growth inhibition ([12]; at 100.0 µM): 72% (active)
growth inhibition [13, 17]: 5%
growth inhibition [13, 18]: 72% (active)
growth inhibition ([13]; at 50.0 µM): 82.9% (active)
